Assay outcomes (PubChem BioAssay)
Hits are enriched below; roughly 2.2% of the tested compounds scored in any of these assays.
ADAM17 inh: inhibits human ADAM17; recombinant ADAM17, EDANS/DABCYL FRET peptide cleavage; inhibition, % at 6.95 µM; hit rate 0.83% among 370,000; AID 720648;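 active = inhibition above the mean of compounds lying between control limits plus 3 SD, set per campaign, cut at about 8.5% in these data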
ADAM10 inh: ADAM10 inhibition, QFRET primary screen. hit rate 0.62% among 370,000. recombinant ADAM10, EDANS/DABCYL FRET peptide cleavage, 3 h. O14672. inhibition, % at 7 µM;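 active = inhibition above a per-campaign cutoff equal to the mean of compounds falling between control-based bounds plus 3 SD, cut at about 20% in these data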
NPR1 activator: GC-A (human) enzyme activation; P16066; HEK293 GC-A cells, cGMP TR-FRET, EC30 ANP; 0% at EC30 ANP, 100% saturating ANP; activation, % at 10 µM; hit rate 0.14% among 370,000; AID 1671463; in the data active = activation above about 40%
NPR2 activator: GC-B (human) receptor activation; HEK293-GC-B cells, CNP EC30, cGMP TR-FRET; 0% at EC30 CNP, 100% saturating CNP; hit rate 0.11% among 370,000; activation, % at 10 µM; P20594;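 active = activation at 10 µM reaching about 35% in either raw or pattern-adjusted values, limit read from the data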
KLK7 zymogen act: activators of human kallikrein-7 zymogen. AID 652039. hit rate 0.9% among 370,000. activation, % at 7 µM. purified proKLK7, EDANS-DABCYL substrate fluorescence; 100% is mature enzyme control, 0% vehicle;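 active = activation above the mean of all tested compounds plus 3 SD, computed per campaign excluding outliers beyond control limits, cut at about 13% in these data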
Target sequence (P49862 whole entry, looked up): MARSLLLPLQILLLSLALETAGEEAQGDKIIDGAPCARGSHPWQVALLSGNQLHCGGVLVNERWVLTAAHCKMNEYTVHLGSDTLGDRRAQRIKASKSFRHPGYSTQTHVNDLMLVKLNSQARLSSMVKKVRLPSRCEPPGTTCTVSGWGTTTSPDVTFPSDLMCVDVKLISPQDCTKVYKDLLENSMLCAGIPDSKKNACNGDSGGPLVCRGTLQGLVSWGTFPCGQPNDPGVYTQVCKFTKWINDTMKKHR
ADAM10 ctr: inhibits human ADAM10 in ADAM17 exosite counter-screen; recombinant ADAM10, EDANS/DABCYL FRET peptide cleavage, 3 h; inhibition, % at 6.95 µM; hit rate 47% among 2,900; shares compounds with ADAM17 inh;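 active = mean inhibition over the triplicate runs exceeds the activity threshold set in the earlier primary screen, cut at about 20% in these data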
ADAM17 confirm: human ADAM17 inhibition, confirmation; hit rate 65% among 2,900; shares compounds with ADAM17 inh; recombinant ADAM17, EDANS/DABCYL QFRET peptide cleavage; inhibition, % at 6.95 µM; AID 743257;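 active = mean inhibition across replicates above the hit cutoff set in the primary screen, cut at about 8.5% in these data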
Hits are given with their value; – = inactive; · = not tested or not shown.

SMILES | ADAM17 inh | ADAM10 inh | NPR1 activator | NPR2 activator | KLK7 zymogen act | ADAM10 ctr | ADAM17 confirm
O=C(Nc1ccc2ccccc2c1)NC1CCCCN(Cc2cccc(Cl)c2)C1=O (stereo not given) | – | – | – | – | – | · | ·
COc1ccccc1NC(=O)Cn1nnc(-c2ccccc2NS(=O)(=O)c2ccccc2)n1 | 9.3 | – | – | – | – | 36.7 | 21.6
O=C(Nc1cccc(Cl)c1)c1ccc(F)c(S(=O)(=O)NCc2ccc3c(c2)OCO3)c1 | 8.7 | – | – | – | – | 24.3 | 12.9
Cc1cccc(NC(=O)c2nc[nH]c2C(=O)N[C@@H](CC(C)C)C(=O)OC(C)(C)C)c1 | 11 | – | – | – | – | 30 | 16
CN1CC(c2ccccc2Cl)C2(COc3ccccc3C2=O)C12C(=O)Nc1ccccc12 (stereo not given) | 8.9 | – | – | – | – | 43.6 | 25.1
CCOc1ccc(NC(=O)CC2CC(C)(C)OC2=O)cc1 (stereo not given) | – | – | – | – | – | · | ·
CCCCCCNC(=O)O[C@@]12CN(S(=O)(=O)c3ccc(C)cc3)C[C@]1(O)Cn1c(=O)n(CCCCCC)c(=O)n1C2 | – | – | – | – | – | · | ·
O=C(CN1CCN(c2ccc(O)cc2)CC1)Nc1cc(S(=O)(=O)N2CCCCC2)ccc1Cl | 10 | – | – | – | – | – | 11
CC1CC(=O)N(CCc2ccccc2)C(=O)C1 | – | – | – | – | – | · | ·
O=C(c1cc(F)c(F)c(F)c1F)N1CCN(C(=O)C2CCCO2)CC1 (stereo not given) | 8.7 | – | – | – | – | – | –
C[C@@H]1COc2cc(Br)ccc2S(=O)(=O)N1Cc1cn(Cc2ccc(Cl)cc2)nn1 | – | – | – | – | – | · | ·
O=C(CSc1nc2ccccc2s1)NNC(=S)Nc1ccccc1 | – | – | – | – | – | · | ·
O=C(c1ccc2c(c1)OCO2)N1CCC(Oc2cccnc2)CC1 | – | – | – | – | – | · | ·
CCCCCn1nnnc1C1(C)Cn2nccc2C(=O)N1Cc1ccco1 (stereo not given) | – | – | – | – | – | · | ·
Cc1c(Cl)cccc1NC(=S)NCCC(c1ccccc1)c1ccccc1 | 9.2 | – | – | – | – | 21 | 10
COc1cc(C)c(C(=O)Oc2cc(C)c(C(=O)O)c(O)c2C)c(O)c1C | 11.1 | – | – | – | – | – | 10.7
COc1ccc(C(=O)/C=C/c2ccccc2)c(OC)c1 | – | – | – | – | – | · | ·
O=C(O)CCC(=O)c1cccc2ccccc12 | – | – | – | – | – | · | ·
O=C(CCCOC(=O)c1ccc(O)cc1O)c1ccc(Br)cc1 | 11 | – | – | – | – | – | 10
O=C1CCC[C@H]2C[C@H](NCc3cccc(F)c3)CC[C@]23CCCN13 | – | – | – | – | · | · | ·
Cc1ccc2[nH]c(=O)c3cc(C(=O)NCCC(C)C)sc3c2c1 | – | – | – | – | – | · | ·
CCOc1ccc(Oc2ccc(NS(=O)(=O)c3cc(C(=O)O)ccc3Cl)cc2)cc1 | 14 | – | – | – | – | – | 11
O=C(CSc1nnc(-c2ccccn2)n1-c1ccccc1)Nc1ccc2c(c1)OCCO2 | – | – | – | – | – | · | ·
Cc1ccc(-c2cc(-c3nnc(SCC(=O)Nc4ccccc4-c4ccccc4)n3N)[nH]n2)cc1 | – | – | – | – | – | · | ·
COc1cc(O)c(C(CC(=O)N2CCC(C)CC2)c2ccc3c(c2)OCO3)c(OC)c1 (stereo not given) | – | – | – | – | · | · | ·
SMILES | ADAM17 inh | ADAM10 inh | NPR1 activator | NPR2 activator | KLK7 zymogen act | ADAM10 ctr | ADAM17 confirm
Cc1cccc(OCCSCc2nc3ccccc3[nH]2)c1 | – | – | – | – | – | · | ·
CCCCCC(=O)NC1CCCCN(Cc2cccc(Cl)c2)C1=O (stereo not given) | – | – | – | – | – | · | ·
Cc1c(Cl)cccc1Nc1nc(N)nc(CSc2nc3ccccc3s2)n1 | 9.5 | – | – | – | – | – | 11
COc1cc2c(cc1NC(=O)CSc1nnc(-c3ccccc3C)n1Cc1ccco1)oc1ccccc12 | 10.1 | – | – | – | – | 21.8 | 14.6
CCc1cc2c(COC(=O)c3c(C)noc3C)cc(=O)oc2cc1O | – | – | – | – | – | · | ·
COC(=O)c1cc(=O)cc(C(=O)OC)o1 | 8.7 | – | – | – | – | – | –
COc1ccccc1CCn1cnc(-c2ccccc2F)c1CC(C)C | – | – | – | – | – | · | ·
COC(=O)C1CCN(c2ccc([N+](=O)[O-])cc2)CC1 | 10 | – | – | – | – | – | –
CC(=O)OC1[C@H](Oc2c(O)c(C)c3c4c2[C@@H](C)CC[C@@H]4[C@@H](C)C[C@@H]3C=C(C)C)OC[C@@H](O)[C@@H]1O (stereo not given in full) | – | – | – | – | – | · | ·
NC(=O)[C@H]1CC2(CC(c3cccc(NC(=O)COc4ccc(Cl)cc4)c3)=NO2)CN1C(=O)c1ccccc1C(=O)c1ccccc1 (stereo not given in full) | 8.7 | – | – | – | – | 24.0 | 15.1
COc1ccc(-c2nc(C)ncc2N=Nc2ccccc2)cc1 | – | – | – | – | – | · | ·
CCOC(=O)c1csc(NC(=O)C2CCCN(S(=O)(=O)c3ccccc3[N+](=O)[O-])C2)n1 (stereo not given) | – | – | – | – | – | · | ·
COc1cccc(C(=O)Nc2ccc(Cl)c(C(F)(F)F)c2)c1 | 11 | – | – | – | – | – | –
Cc1ccccc1NS(=O)(=O)c1cc(C(=O)NCCSC2CCCCC2)ccc1C | – | – | – | – | – | · | ·
COC(=O)[C@H](CC(C)C)N(CCCc1cn(Cc2ccccc2)nn1)S(=O)(=O)c1ccccc1Br | 13 | – | – | – | – | 36 | 15
COc1ccc(S(=O)(=O)Nc2ccc(Cc3ccncc3)cc2)cc1OC | – | – | – | – | – | · | ·
N=c1c2c(ccn1CCCCc1ccccc1)Oc1ccc3ccccc3c1C2c1ccccc1 (stereo not given) | 9.6 | – | – | – | · | 20 | 14
Cc1cc(NC(=O)COc2cc(F)cc(F)c2)n(-c2ccccc2)n1 | – | – | – | – | – | · | ·
